Results from PubChem BioAssay (NCATS).
Results filed as inconclusive are left out. Active and inactive are the calls of the source. Unless noted, calls follow the shape of the dose curve; as a rule, active = well fitted curve in the direction sought with a large enough effect; inconclusive = small, poorly fitted or top-dose-only effect, or another doubt; inactive = no such curve, though single readings can be large; an effect the other way counts as inactive or inconclusive.

Experiments:
[1] = AP1 Signaling Pathway (AID 357; active = well fitted curve in either direction with a large enough effect, not every such curve was filed as active;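 also: ME-180 reporter cells stimulated with EGF at its EC50 level; % is scaled to controls: 0 for no effect and ±100 for the full control effect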); conditions: ME-180 AP-1-bla reporter, EGF-induced, beta-lactamase ratio, 5 h; at 7.69 µM (top of the series) unless noted
Outline: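 Read-out was the 460nm/530nm emission ratio (excitation 405nm) after CCF4 loading for 2.5 hours at room temperature. Cells carried an AP-1-driven beta-lactamase reporter, were stimulated with EC50 EGF plus compound for 5 hours, and AC50 values came from titrations.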

[2] = NFAT Signaling Pathway (AID 444; active = well fitted curve in either direction with a large enough effect, not every such curve was filed as active;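 also: carbachol stimulus at about its EC50 of 1 µM final; % is scaled to controls: 0 for no effect and ±100 for the full control effect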); conditions: Jurkat NFAT-bla M1, carbachol, beta-lactamase ratio, 5 h; at 7.69 µM (top of the series) unless noted
Outline: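 Jurkat cells with NFAT-driven β-lactamase reporter and co-expressed M1 receptor, stimulated with carbachol (final 1 uM, ~EC50), compound titration, 5 h at 37 °C. CCF4 loaded 1 h at RT; 460/530 nm ratio gave %activity and AC50.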

[3] = Stat Signaling Pathway (AID 446; active = well fitted curve in either direction with a large enough effect, not every such curve was filed as active;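 also: ME-180 cervical cancer cells given 40 pM IL-6 alongside compound; SIE-controlled beta-lactamase reporter measured as 460/530 nm FRET emission ratio; % is scaled to controls: 0 for no effect and ±100 for the full control effect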); conditions: ME-180 (cervical carcinoma) SIE beta-lactamase reporter, IL-6 stimulated, 5 h; at 7.69 µM (top of the series) unless noted
Outline: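 Emission at 460 and 530 nm (excitation 405 nm) reports SIE-controlled beta-lactamase in ME-180 cells. Cells received compound with 40 pM IL-6 for 5 hrs at 37 C; data scaled between 300 pM IL-6 and 125 nM JAK-inhibitor controls.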

[4] = target: Glucocorticoid receptor (Homo sapiens) (UniProt P04150); experiment: GR-GFP Redistribution (AID 450;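 active = compounds whose dose series gives a full or clear partial fitted curve of increased nuclear translocation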; also: potency is read from the fitted curve at half-maximal effect); conditions: U2OS GR-GFP nuclear translocation, laser cytometry, 2 h
Glucocorticoid receptor (Homo sapiens), sequence (P04150 whole entry, looked up, the tested form may be a part): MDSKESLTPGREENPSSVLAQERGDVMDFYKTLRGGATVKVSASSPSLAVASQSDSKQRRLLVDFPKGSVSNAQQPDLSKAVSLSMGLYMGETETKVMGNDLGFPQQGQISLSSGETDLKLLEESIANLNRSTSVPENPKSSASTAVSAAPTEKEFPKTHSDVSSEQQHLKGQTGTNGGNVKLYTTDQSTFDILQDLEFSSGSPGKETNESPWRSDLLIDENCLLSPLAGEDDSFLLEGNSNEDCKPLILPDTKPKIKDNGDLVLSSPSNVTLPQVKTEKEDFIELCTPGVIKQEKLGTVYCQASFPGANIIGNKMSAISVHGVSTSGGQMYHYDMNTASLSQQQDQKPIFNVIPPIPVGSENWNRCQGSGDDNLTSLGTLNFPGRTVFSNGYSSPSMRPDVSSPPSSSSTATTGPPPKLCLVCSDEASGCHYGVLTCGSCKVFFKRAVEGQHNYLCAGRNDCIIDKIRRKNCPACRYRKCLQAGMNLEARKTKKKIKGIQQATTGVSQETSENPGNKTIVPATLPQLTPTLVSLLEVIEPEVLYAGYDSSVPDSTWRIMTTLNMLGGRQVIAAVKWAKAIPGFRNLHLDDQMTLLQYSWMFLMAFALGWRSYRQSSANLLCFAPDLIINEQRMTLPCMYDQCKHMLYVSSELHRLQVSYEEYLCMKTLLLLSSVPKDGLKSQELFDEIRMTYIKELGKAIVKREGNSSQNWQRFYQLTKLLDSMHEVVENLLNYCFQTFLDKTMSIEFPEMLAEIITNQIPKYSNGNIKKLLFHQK

[5] = target: Glucocorticoid receptor (Homo sapiens) (UniProt P04150); experiment: GR-EFC Redistribution (AID 451; calls by dose curve; also: potency is read from the fitted curve at half-maximal effect); conditions: CHO-K1 GR-EFC translocation, beta-gal luminescence, 2 h
Outline: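 CHO-K1 cells expressing nuclear EA and GR-ED fragments of b-gal; compounds titrated up to 46 uM final, 2 h at 37 C. GR nuclear translocation read as complemented b-gal luminescence after 1 h RT detection.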

[6] = target: Mitogen-activated protein kinase 10 (Mus musculus) (UniProt Q61831); experiment: JNK3 AlphaScreen Assay (AID 530; active = well fitted curve in either direction with a large enough effect, not every such curve was filed as active;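 also: kinase came from lysate of stimulated human HepG2 cells; signal reports phosphorylation of biotinylated GST-cJun 1-79 at Ser73 with 10 µM ATP; % is scaled to controls: 0 for no effect and ±100 for the full control effect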)
Outline: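 HepG2 lysate (IL-1b/TNFa pre-activated) + biotin-GST-cJun 1-79 + anti-pSer73 cJun; cpd titration, 15 min RT; ATP 10 uM start; Tris pH 7.6, MgCl2, DTT, vanadate; beads in EDTA buffer; AlphaScreen.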

[7] = qHTS Assay for Lipid Storage Modulators (AID 1519; calls by dose curve); conditions: Drosophila S3 cells, BODIPY lipid droplet/cell ratio, laser cytometry, cells loaded with oleic acid; for activity change, negative = inhibition: at 57.5 µM (top of the series)
Outline: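 Cells seeded at 5,000 per well were treated with compounds over a concentration series and loaded with oleic acid (400 uM, as added). Lipid droplet fluorescence (488 nm excitation, 500-530 nm channel) was read by laser-scanning cytometry and normalized to 20 uM Triacsin C.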

[8] = target: Dual specificity protein kinase CLK4 (Homo sapiens) (UniProt Q9HAZ1); experiment: qHTS Assay for Inhibitors of CDC-like Kinase 4 (Kinase-Glo Assay) (AID 1770); also: nearly all actives have a fitted effect of over 65% in size; also: potency is read from the fitted curve at half-maximal effect
Dual specificity protein kinase CLK4 (Homo sapiens), sequence (Q9HAZ1 whole entry, looked up): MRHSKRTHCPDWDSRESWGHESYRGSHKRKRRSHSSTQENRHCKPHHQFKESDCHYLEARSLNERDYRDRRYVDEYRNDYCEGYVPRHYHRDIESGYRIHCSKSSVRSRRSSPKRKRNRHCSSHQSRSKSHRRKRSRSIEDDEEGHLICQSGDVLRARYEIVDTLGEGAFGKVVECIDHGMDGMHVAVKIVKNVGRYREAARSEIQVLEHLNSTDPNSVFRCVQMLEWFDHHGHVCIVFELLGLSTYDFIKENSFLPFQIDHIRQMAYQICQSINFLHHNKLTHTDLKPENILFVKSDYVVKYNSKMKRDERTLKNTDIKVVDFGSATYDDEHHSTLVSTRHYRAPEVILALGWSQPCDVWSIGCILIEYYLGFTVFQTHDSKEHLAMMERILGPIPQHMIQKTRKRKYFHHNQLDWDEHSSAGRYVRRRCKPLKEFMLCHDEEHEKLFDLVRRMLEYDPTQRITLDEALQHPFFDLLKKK
Outline: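 Luminescent ATP-depletion read-out (Kinase-Glo) after 4.5 h room-temperature reaction of Clk4 (25 nM final) with RS peptide (100 uM) and ATP (1 uM), pH 7.5 Tris buffer with MgCl2 and DTT.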

[9] = target: Dual specificity protein kinase CLK4 (Homo sapiens) (UniProt Q9HAZ1); experiment: qHTS Assay for Inhibitors of CDC-like Kinase 4 (ADP-Glo Assay) (AID 1771); also: nearly all actives have a fitted effect of over 70% in size; also: potency is read from the fitted curve at half-maximal effect
Outline: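 In this ADP-Glo format, 1 uM ATP and 100 uM RS peptide served as substrates for 25 nM Clk4 in Mg2+/EGTA/DTT/Triton buffer; reactions ran 1 hr at room temperature before luminescent ADP quantification.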

[10] = target: Dual specificity protein kinase CLK4 (Homo sapiens) (UniProt Q9HAZ1); experiment: qHTS Assay for Inhibitors of CDC-like Kinase 4 (ADP-FP Assay) (AID 1795); also: nearly all actives have a fitted effect of over 60% in size; also: potency is read from the fitted curve at half-maximal effect
Outline: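 Kinase activity was measured as ADP production using Transcreener orange tracer (4 nM) and ADP antibody (1 ug/mL) fluorescence polarization, with ADP calculated from a calibration curve. The 1 h reaction contained 6.25 nM Clk4, 1 uM ATP and 100 uM RS peptide at pH 7.5 with Mg2+.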

[11] = target: Ubiquitin carboxyl-terminal hydrolase 1 (Homo sapiens) (UniProt O94782); experiment: Inhibitors of USP1/UAF1: Pilot qHTS (AID 504865);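 also: rhodamine fluorescence freed from ubiquitin-rhodamine substrate followed over time; top concentration of the series differs between compounds; % is scaled to controls: 0 for no effect and ±100 for the full control effect; nearly all actives have a fitted effect of over 35% in size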
Ubiquitin carboxyl-terminal hydrolase 1 (Homo sapiens), sequence (O94782 whole entry, looked up): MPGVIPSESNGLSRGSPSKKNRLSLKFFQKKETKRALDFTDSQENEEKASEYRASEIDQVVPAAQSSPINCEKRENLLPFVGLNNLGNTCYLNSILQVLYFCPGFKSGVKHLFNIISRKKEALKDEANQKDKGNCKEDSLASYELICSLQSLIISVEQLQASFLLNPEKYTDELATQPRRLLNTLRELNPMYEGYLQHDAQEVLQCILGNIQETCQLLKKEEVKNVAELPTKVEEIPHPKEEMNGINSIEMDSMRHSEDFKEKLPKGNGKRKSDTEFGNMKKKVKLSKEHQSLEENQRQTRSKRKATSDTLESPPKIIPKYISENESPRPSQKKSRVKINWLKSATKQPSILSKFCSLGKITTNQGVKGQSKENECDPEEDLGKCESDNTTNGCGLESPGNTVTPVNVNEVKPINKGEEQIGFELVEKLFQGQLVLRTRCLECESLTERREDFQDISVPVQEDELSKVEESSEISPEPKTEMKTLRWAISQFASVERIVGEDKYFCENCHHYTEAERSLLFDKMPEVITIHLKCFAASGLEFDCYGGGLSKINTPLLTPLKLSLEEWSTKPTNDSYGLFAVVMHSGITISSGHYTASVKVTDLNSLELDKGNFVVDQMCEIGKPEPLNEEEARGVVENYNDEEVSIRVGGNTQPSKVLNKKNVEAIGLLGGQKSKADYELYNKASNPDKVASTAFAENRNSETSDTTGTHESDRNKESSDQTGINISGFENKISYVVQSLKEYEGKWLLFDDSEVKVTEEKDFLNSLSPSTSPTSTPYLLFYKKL
Outline: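 Deubiquitinase activity followed as kinetic rhodamine fluorescence release from 150 nM Ub-Rho. 1 nM USP1/UAF1 with compound, after 15 min room-temperature preincubation, in HEPES pH 7.8 buffer containing TCEP, EDTA, BSA and Tween-20.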

[12] = Primary qHTS for small molecule stabilizers of the endoplasmic reticulum resident proteome: Secreted ER Calcium Modulated Protein (SERCaMP) assay (AID 1508630); also: % is scaled to controls: 0 for no effect and ±100 for the full control effect
Outline: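 The SH-SY5Y reporter protocol was run at 3 concentrations up to 38.3 uM (primary) or 11 concentrations (follow-up): 16 h compound, 100 nM thapsigargin for 4 h, then extracellular luciferase luminescence.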

[13] = target: 3',5'-cyclic-AMP phosphodiesterase 4B (Homo sapiens) (UniProt Q07343); experiment: qHTS Assay for Inhibitors of PDE-IV (AID 607; active = well fitted activation curve with a large enough effect in the main read-out, with a control signal flat, not every such curve was filed as active; also: % of control where 0% means no effect)
3',5'-cyclic-AMP phosphodiesterase 4B (Homo sapiens), sequence (Q07343 whole entry, looked up): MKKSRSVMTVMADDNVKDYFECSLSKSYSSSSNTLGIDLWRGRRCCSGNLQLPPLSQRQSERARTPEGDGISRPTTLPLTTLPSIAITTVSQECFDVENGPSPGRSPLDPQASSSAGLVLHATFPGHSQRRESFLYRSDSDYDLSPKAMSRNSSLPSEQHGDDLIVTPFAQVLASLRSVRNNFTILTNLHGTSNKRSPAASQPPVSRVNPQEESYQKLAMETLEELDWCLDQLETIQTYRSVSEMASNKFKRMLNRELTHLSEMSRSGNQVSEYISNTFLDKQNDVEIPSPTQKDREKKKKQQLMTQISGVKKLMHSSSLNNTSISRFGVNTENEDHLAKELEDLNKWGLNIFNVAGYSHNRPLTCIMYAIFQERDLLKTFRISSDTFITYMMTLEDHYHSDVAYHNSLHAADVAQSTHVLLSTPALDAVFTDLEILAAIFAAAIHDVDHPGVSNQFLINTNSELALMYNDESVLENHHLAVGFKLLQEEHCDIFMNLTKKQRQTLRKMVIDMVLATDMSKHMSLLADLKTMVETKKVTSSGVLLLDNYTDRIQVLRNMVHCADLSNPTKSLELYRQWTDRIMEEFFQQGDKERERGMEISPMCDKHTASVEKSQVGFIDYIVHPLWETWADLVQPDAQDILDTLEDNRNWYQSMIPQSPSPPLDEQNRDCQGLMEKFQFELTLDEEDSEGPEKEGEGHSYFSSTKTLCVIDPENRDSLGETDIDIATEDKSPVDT
Outline: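 The readout is membrane depolarisation from a cAMP-sensing CNG channel, detected with a potential dye at ex 535/em 590. Cells were HEK293-derived (endogenous PDE-IV) at 1000 cells/well, titrated up to 22.9 uM final.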

[14] = target: Cytochrome P450 1A2 (Homo sapiens) (UniProt P05177); experiment: p450-cyp1a2 (AID 410; calls by dose curve; also: potency is read from the fitted curve at half-maximal effect)
Cytochrome P450 1A2 (Homo sapiens), sequence (P05177 whole entry, looked up): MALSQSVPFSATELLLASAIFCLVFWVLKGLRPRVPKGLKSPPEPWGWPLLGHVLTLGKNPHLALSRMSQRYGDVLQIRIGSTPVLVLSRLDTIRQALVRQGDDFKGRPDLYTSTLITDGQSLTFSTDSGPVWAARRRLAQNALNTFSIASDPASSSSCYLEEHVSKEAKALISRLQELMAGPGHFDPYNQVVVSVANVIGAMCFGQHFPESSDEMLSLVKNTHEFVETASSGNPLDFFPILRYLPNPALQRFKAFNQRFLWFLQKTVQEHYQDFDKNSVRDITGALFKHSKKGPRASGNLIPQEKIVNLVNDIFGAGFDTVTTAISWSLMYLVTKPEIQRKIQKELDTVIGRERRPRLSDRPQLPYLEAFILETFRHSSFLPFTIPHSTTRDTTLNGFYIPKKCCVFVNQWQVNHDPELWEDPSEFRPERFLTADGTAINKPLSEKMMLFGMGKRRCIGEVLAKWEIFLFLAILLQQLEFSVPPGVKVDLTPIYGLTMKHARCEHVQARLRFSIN
Outline: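 Read-out is luminescence from luciferin produced by CYP1A2 demethylation of Luciferin-ME (100uM, at Km). Detection reagent stopped the 60 min NADPH-dependent reaction; signals were normalized to 57 uM furafylline.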

[15] = target: Cytochrome P450 3A4 (Homo sapiens) (UniProt P08684); experiment: qHTS Assay for Inhibitors and Substrates of Cytochrome P450 3A4 (AID 884); also: potency is read from the fitted curve at half-maximal effect; nearly all actives have a fitted effect of over 50% in size
Cytochrome P450 3A4 (Homo sapiens), sequence (P08684 whole entry, looked up): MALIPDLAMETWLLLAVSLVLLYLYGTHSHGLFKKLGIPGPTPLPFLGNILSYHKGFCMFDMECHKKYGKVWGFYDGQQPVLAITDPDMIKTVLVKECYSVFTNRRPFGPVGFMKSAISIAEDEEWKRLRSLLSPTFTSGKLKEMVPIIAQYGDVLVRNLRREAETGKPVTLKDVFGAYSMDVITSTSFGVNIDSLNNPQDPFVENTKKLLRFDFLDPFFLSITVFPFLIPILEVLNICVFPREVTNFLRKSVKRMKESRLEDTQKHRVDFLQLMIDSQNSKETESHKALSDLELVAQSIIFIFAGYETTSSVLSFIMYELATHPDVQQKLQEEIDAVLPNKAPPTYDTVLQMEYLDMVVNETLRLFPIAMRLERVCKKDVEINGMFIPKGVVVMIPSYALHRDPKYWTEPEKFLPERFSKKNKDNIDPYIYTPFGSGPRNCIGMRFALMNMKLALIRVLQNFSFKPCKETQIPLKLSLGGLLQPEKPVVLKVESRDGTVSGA
Outline: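 Luminescent readout of luciferin produced by CYP3A4 (20 nM) dealkylation of Luciferin-PPXE, 25 uM (its KM). NADPH-driven reaction ran 60 min at RT after 10 min compound preincubation; data scaled to 57 uM ketoconazole as 100% inhibition.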

[16] = target: Cytochrome P450 3A4 (Homo sapiens) (UniProt P08684); experiment: qHTS Assay for Activators of Cytochrome P450 3A4 (AID 885); also: nearly all actives have a fitted effect of over 65% in size
Outline: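 Activators are scored by enhanced luminescence from CYP3A4 conversion of luciferin-PPXE (25uM, equal to KM) to luciferin, after 60 min at RT with an NADPH-regenerating system.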

[17] = target: Cytochrome P450 2C19 (Homo sapiens) (UniProt P33261); experiment: qHTS Assay for Inhibitors and Substrates of Cytochrome P450 2C19 (AID 899); also: % is scaled to controls: 0 for no effect and ±100 for the full control effect; nearly all actives have a fitted effect of over 60% in size
Cytochrome P450 2C19 (Homo sapiens), sequence (P33261 whole entry, looked up): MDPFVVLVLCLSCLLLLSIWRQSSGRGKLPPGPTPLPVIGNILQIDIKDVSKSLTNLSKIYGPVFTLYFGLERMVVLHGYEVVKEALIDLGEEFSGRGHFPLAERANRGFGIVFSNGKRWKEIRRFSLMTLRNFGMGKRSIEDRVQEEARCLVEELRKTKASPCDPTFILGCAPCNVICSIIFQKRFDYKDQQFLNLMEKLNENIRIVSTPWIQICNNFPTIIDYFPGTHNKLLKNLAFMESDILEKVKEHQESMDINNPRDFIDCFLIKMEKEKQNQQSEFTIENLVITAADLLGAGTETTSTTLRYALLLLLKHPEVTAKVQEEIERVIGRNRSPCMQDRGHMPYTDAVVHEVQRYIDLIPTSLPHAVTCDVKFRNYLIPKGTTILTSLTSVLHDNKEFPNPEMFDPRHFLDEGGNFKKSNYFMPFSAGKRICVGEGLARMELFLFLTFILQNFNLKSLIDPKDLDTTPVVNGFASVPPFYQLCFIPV
Outline: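 5 nM human CYP2C19 with 10uM Luciferin-H EGE (at KM) in 50mM KPO4, compound preincubated 10 min at 37C, then NADPH regeneration for 60 min at 37C. Luciferin read by luminescence after detection reagent; normalized to 57uM ketoconazole as full inhibition.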

[18] = target: Lysosomal acid glucosylceramidase (Homo sapiens) (UniProt P04062); experiment: Glucocerebrosidase-p2 (AID 348; in the data active = potency below about 10 µM; also: potency is read from the fitted curve at half-maximal effect); conditions: purified GBA, blue fluorogenic substrate, 40 min
Lysosomal acid glucosylceramidase (Homo sapiens), sequence (P04062 whole entry, looked up): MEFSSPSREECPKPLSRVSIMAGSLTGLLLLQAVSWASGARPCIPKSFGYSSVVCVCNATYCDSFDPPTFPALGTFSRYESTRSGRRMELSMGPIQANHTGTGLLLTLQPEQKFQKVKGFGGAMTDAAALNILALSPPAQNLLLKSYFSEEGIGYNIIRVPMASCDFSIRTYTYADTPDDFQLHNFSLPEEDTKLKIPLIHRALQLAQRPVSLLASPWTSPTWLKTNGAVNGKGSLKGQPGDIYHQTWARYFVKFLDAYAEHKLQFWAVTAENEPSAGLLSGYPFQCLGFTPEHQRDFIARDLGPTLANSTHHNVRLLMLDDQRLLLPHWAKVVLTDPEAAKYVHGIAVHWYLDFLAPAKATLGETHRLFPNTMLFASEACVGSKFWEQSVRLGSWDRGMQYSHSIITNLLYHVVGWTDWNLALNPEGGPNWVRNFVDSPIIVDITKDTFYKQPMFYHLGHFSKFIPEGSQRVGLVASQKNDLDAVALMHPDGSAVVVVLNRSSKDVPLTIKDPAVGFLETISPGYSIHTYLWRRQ
Outline: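 Normal human glucocerebrosidase (0.2 nM) with blue fluorogenic substrate (80 uM final) in citrate/phosphate pH 5.9 with 10mM sodium taurocholate, 0.01% tween-20; 40 min RT, NaOH/glycine stop; fluorescence Ex 365/Em 440; AC50 from a titration from 0.6 nM upwards.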

[19] = target: Cytochrome P450 2C9 (Homo sapiens) (UniProt P11712); experiment: qHTS Assay for Inhibitors and Substrates of Cytochrome P450 2C9 (AID 883); also: % is scaled to controls: 0 for no effect and ±100 for the full control effect; nearly all actives have a fitted effect of over 60% in size
Outline: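 Human CYP2C9 (10nM) with Luciferin-H at 100uM (its KM) in 25mM KPO4; compound preincubated 10 min at 37C, then NADPH regeneration for 60 min at 37C. Luciferin read by luminescence after detection reagent; normalized to 57uM sulphaphenazole as full inhibition.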

[20] = measured here: cell count channel max response
[21] = measured here: lipid channel max response

COCCNc1ncnc2ccc(-c3ccccc3C)cc12
inactive: activity change, negative = inhibition [1] -10.5% | activity change, negative = inhibition [2] 10.4% | activity, negative = inhibition [3] -16.2% | Potency [4] > 46 µM | Potency [5] > 46 µM | outcome [6] | activity change, negative = inhibition [7] -6.26% | Potency [11] | Potency [12]
-10.5%: max response [7, 20]
active: Potency [8] 14.1 µM | Potency [9] 8.91 µM | Potency [10] 11.2 µM
-19.3%: max response [7, 21]

N#CCCn1c(=O)c(-c2ccc(F)cc2)nc2cnc(N3CCOCC3)nc21
23%: max response [7, 21]
20.8%: max response [7, 20]
inactive: activity change, negative = inhibition [1] -0.71% | activity change, negative = inhibition [2] 13.6% | activity, negative = inhibition [3] 10.6% | Potency [4] > 9.22 µM | Potency [5] > 46 µM | outcome [6] | Potency [13] | activity change, negative = inhibition [7] 3.46% | Potency [8] | Potency [9] | Potency [10] | Potency [11] | Potency [12]

COCCn1c(=O)cnc2cnc(OC)nc21
inactive: activity change, negative = inhibition [1] -9.59% | activity change, negative = inhibition [2] 1.87% | activity, negative = inhibition [3] -10.3% | Potency [4] > 9.22 µM | Potency [5] > 46 µM | outcome [6] | Potency [13] | activity change, negative = inhibition [7] 6.21% | Potency [8] | Potency [9] | Potency [10] | Potency [11] | Potency [12]
19.3%: max response [7, 20]
24.8%: max response [7, 21]

CS(=O)(=O)Nc1cccc(-c2ccc3ncnc(NC4CC4)c3c2)c1
inactive: activity change, negative = inhibition [1] -14.5% | activity change, negative = inhibition [2] -15.5% | activity, negative = inhibition [3] -20.6% | Potency [4] > 46 µM | Potency [5] > 46 µM | outcome [6] | Potency [13] | Potency [16] | Potency [17] | activity change, negative = inhibition [7] -3.87% | Potency [11] | Potency [12]
-8.29%: max response [7, 20]
-10.1%: max response [7, 21]
active: Potency [14] 0.631 µM | Potency [15] 6.31 µM | Potency [8] 6.31 µM | Potency [9] 5.01 µM | Potency [10] 4.47 µM

Cc1noc(C)c1-c1cc(NCc2cccnc2)ncn1
6.22%: max response [7, 21]
active: Potency [14] 1 µM | Potency [8] 15.8 µM | Potency [9] 22.4 µM
5.59%: max response [7, 20]
inactive: Potency [18] > 11.4 µM | activity change, negative = inhibition [1] 2.04% | activity change, negative = inhibition [2] -0.73% | activity, negative = inhibition [3] 8.46% | Potency [4] > 46 µM | Potency [5] > 46 µM | outcome [6] | Potency [13] | activity change, negative = inhibition [19] 9.31% [at 2.29 µM] | activity change, negative = inhibition [7] 2.28% | Potency [11] | Potency [12]

c1nc(NC2CCNCC2)c2cc(-c3ccoc3)ccc2n1
13.4%: max response [7, 20]
inactive: activity change, negative = inhibition [1] -0.789% | activity change, negative = inhibition [2] 12.3% | activity, negative = inhibition [3] -3% | Potency [4] > 46 µM | Potency [5] > 46 µM | outcome [6] | Potency [13] | activity change, negative = inhibition [7] 0.0897% | Potency [11] | Potency [12]
active: Potency [14] 25.1 µM | Potency [8] 0.891 µM | Potency [9] 1 µM | Potency [10] 0.631 µM
11.3%: max response [7, 21]
